# Source: PubChem BioAssay (Tox21)
# Results filed as inconclusive are left out. Where a call stands in place of a potency, no number is given. The source made the active and inactive calls. Unless noted, calls follow the shape of the dose curve; as a rule, active = well fitted curve in the direction sought with a large enough effect in the repeat runs; inconclusive = weak or mixed curves; inactive = no such curve, though single readings can be large; an effect the other way counts as inactive or inconclusive.
# What was measured:
# [1] = qHTS assay to identify small molecule antagonists of the estrogen related receptor (ERR) signaling pathway - cell viability counter screen (AID 1224818); also: series mostly up to about 46 µM
# Procedure, shortened: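 Viability of ERR cells, CellTiter-Fluor fluorescence; 17.5 h compound exposure at 37 C, DMSO vehicle; 30 min reagent incubation at 37 C/5% CO2.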
# [2] = qHTS assay to identify small molecule antagonists of the estrogen related receptor signaling pathway with the pleiotropic PPARgamma coactivator (PGC) cell viability counter screen (AID 1224822; also: potency is read from the fitted curve at half-maximal effect)
# Procedure, shortened: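 17.5 h compound treatment of PGC/ERR cells at 37 C; readout CellTiter-Fluor fluorescence; run alongside the PGC/ERR antagonist screen to flag cytotoxic compounds.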
# [3] = qHTS assay to identify small molecule agonists of the estrogen related receptor (ERR) signaling pathway (AID 1224820); also: potency is read from the fitted curve at half-maximal effect
# Procedure, shortened: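 Following a 6 h settling period, 2,000 ERR cells per well receive DMSO-dissolved compounds by pin tool and incubate 18 h at 37 C; agonist activity is scored from One-Glo luminescence read 30 min post-addition.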
# [4] = qHTS assay to identify small molecule agonists of the estrogen related receptor signaling pathway with the pleiotropic PPARgamma coactivator (PGC) (AID 1224823); also: potency is read from the fitted curve at half-maximal effect
# Procedure, shortened: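 In this quantitative high-throughput screen, an 18 h, 37 C treatment of PGC/ERR cells with compounds in DMSO preceded a One-Glo luminescence read taken after 30 min at room temperature.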
# [5] = system: estrogen-related receptor alpha (ERRalpha) with PGC-1alpha coactivator, human; experiment: qHTS assay to identify small molecule antagonists of the estrogen related receptor signaling pathway with the pleiotropic PPARgamma coactivator (PGC) (AID 1224821; calls by dose curve; also: nearly all actives have a fitted effect of over 50% in size; also: potency is read from the fitted curve at half-maximal effect)
# Procedure, shortened: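 Screening used NTP's PGC/ERR cells, dosed via pin tool with compound in DMSO alongside positive and negative controls. After 18 h at 37 C, One-Glo reagent sat 30 min at room temperature before luminescence detection.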
# [6] = qHTS assay to identify small molecule antagonists of the estrogen related receptor (ERR) signaling pathway (AID 1224819; also: nearly all actives have a fitted effect of over 50% in size; also: potency is read from the fitted curve at half-maximal effect)
# Procedure, shortened: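 Seed ERR cells 2,000/well; rest 6 h at 37 C/5% CO2; pin compounds in DMSO; incubate 18 h at 37 C; add One-Glo; wait 30 min at room temperature; measure luminescence.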
SMILES,Potency [1],Potency [2],Potency [3],Potency [4],Potency [5],Potency [6]
O=C1NC(O)=NC1(c1ccccc1)c1ccccc1,inactive,inactive,–,–,–,–
CC1=C(C(=O)O)N2C(=O)[C@@H](NC(=O)C(N)C3=CCC=CC3)[C@H]2SC1 (stereo not given in full),inactive,inactive,–,–,–,–
CN[C@H](CC(=O)O)C(=O)O,inactive,–,inactive,inactive,–,–
CC(C)NC[C@H](O)COc1cccc2[nH]ccc12,inactive,inactive,–,–,–,–
CN(C)CCC(c1ccc(Br)cc1)c1ccccn1 (stereo not given),inactive,inactive,–,–,–,–
COc1ccc(NC(=O)/C=C/c2ccc(Cl)cc2)cc1,inactive,inactive,–,–,inactive,–
CCCn1c(=O)c2[nH]c(C3CCCC3)nc2n(CCC)c1=O,inactive,inactive,–,inactive,inactive,–
Clc1ccc(N2CCN(Cc3cc4ccccn4n3)CC2)cc1,inactive,–,inactive,inactive,–,–
Nc1ccn([C@H]2O[C@H](CO)[C@@H](O)C2(F)F)c(=O)n1,inactive,inactive,–,–,–,–
O=c1ccc2ccc(O)c(O)c2o1,inactive,inactive,inactive,inactive,–,–
COc1cc2c(cc1OC)C1CC(=O)C(CC(C)C)CN1CC2 (stereo not given),inactive,inactive,–,–,–,–
COc1cc([C@@H]2c3cc4c(cc3[C@H](O)C3COC(=O)[C@@H]32)OCO4)cc(OC)c1OC (stereo not given in full),inactive,inactive,–,–,–,–
CC(C)[C@H](NC(=O)OCc1ccccc1)C(=O)N[C@H](C=O)Cc1ccccc1,inactive,–,inactive,inactive,–,–
CN1C2CCC1CC(OC(=O)C(CO)c1ccccc1)C2 (stereo not given),inactive,inactive,–,–,–,–
CC1CC2C3CCC4=CC(=O)C=C[C@]4(C)[C@@]3(F)[C@@H](O)C[C@]2(C)[C@@]1(O)C(=O)CO (stereo not given in full),inactive,inactive,–,–,–,–
Cc1nc2n(c(=O)c1CCN1CCC(c3noc4cc(F)ccc34)CC1)CCCC2O (stereo not given),inactive,inactive,inactive,inactive,–,–
CC(C)NC[C@H](O)COc1cccc2ccccc12,inactive,inactive,–,–,–,–
CC(N)(Cc1ccc(O)c(O)c1)C(=O)O (stereo not given),inactive,inactive,–,–,–,–
NCC(O)c1ccc(O)c(O)c1 (stereo not given),inactive,inactive,–,–,–,–
CC(=O)SC1CC2=CC(=O)CC[C@]2(C)C2CC[C@@]3(C)C(CC[C@@]34CCC(=O)O4)C12 (stereo not given in full),inactive,inactive,–,–,–,–
O=C(CCSCc1ccco1)NNC(=O)N1Cc2ccccc2Oc2ccc(Cl)cc21,inactive,inactive,inactive,inactive,–,–

SMILES,Potency [1],Potency [2],Potency [3],Potency [4],Potency [5],Potency [6]
N.N.O=C(O)C1(C(=O)O)CCC1.[Pt+2],inactive,inactive,–,–,–,–
CCCCCCN(CCCCCC)C(=O)Cc1c(-c2ccc(F)cc2)[nH]c2ccccc12,inactive,–,inactive,inactive,–,–
N=C(N)c1ccc(N)cc1,inactive,inactive,inactive,inactive,–,–
Nc1nc(N)c2nc(CNc3ccc(C(=O)NC(CCC(=O)O)C(=O)O)cc3)cnc2n1 (stereo not given),inactive,inactive,inactive,inactive,–,–
CC(C)(C)NCC(O)COc1nsnc1N1CCOCC1 (stereo not given),inactive,inactive,–,–,–,–
O=C(CCc1ccncc1)NNC(=O)N1Cc2ccccc2Oc2ccc(Cl)cc21,inactive,inactive,inactive,inactive,–,–
CSC(=N)N,inactive,inactive,–,–,–,–
CC(C)NC[C@H](O)COc1ccc(CC(N)=O)cc1,inactive,inactive,–,–,–,–
Oc1cc(O)c2c(c1)O[C@H](c1ccc(O)c(O)c1)[C@@H](O)C2,inactive,inactive,–,–,–,–
C[C@@H](CN1CCC(Cc2ccccc2)CC1)[C@@H](O)c1ccc(O)cc1,inactive,inactive,inactive,inactive,–,–
N[C@@H](CC(=O)O)C(=O)O,inactive,inactive,inactive,inactive,–,–
CCC1(O)CC2CN(CCc3c([nH]c4ccccc34)[C@@](C(=O)OC)(c3cc4c(cc3OC)N(C=O)C3[C@]45CCN4CC=C[C@@](CC)([C@@H](OC(C)=O)[C@]3(O)C(=O)OC)[C@H]45)C2)C1 (stereo not given in full),inactive,inactive,–,–,–,–
COc1cc(/C=C(\C#N)C(=O)c2ccc(O)c(O)c2)cc(I)c1O,inactive,inactive,–,inactive,inactive,–
C[C@@]1(C2CCCC2)Cc2cc(OCC(=O)O)c(Cl)c(Cl)c2C1=O,inactive,inactive,inactive,inactive,–,–
CC[C@H]1OC(=O)[C@H](C)C(O[C@H]2C[C@@](C)(OC)[C@@H](O)[C@H](C)O2)[C@H](C)[C@@H](OC2O[C@H](C)C[C@H](N(C)C)[C@H]2O)[C@](C)(O)C[C@@H](C)CN(C)[C@H](C)[C@@H](O)[C@]1(C)O (stereo not given in full),inactive,inactive,–,–,–,–
CCCCCCCCCCCCCCC[C@H](O)[C@H](N)CO,inactive,inactive,–,–,–,–
C=C[C@H]1CN2CC[C@@H]1C[C@H]2[C@H](O)c1ccnc2ccc(OC)cc12,inactive,inactive,–,–,–,–
CN1C2CCC1CC(OC(=O)c1c[nH]c3ccccc13)C2 (stereo not given),inactive,inactive,–,–,–,–
CCCc1c(-c2ccc(O)cc2)nn(-c2ccc(O)cc2)c1-c1ccc(O)cc1,inactive,inactive,inactive,inactive,–,–
CCCCC[C@H](CC(=O)NO)C(=O)N[C@H](C(=O)N1CCC[C@H]1CO)C(C)C,–,inactive,inactive,inactive,10.2 µM (active),5.11 µM (active)
Nc1ncnc2c1nc(Br)n2C1OC2COP(=O)(O)O[C@@H]2C1O (stereo not given in full),–,inactive,inactive,inactive,inactive,inactive

SMILES,Potency [1],Potency [2],Potency [3],Potency [4],Potency [5],Potency [6]
O=C(c1cc(O)c(O)c([N+](=O)[O-])c1)c1ccccc1F,–,–,inactive,–,22.8 µM (active),25.6 µM (active)
CCOC(=O)C1=C(C)NC(C)=C(C(=O)OCC)C1c1c(F)c(F)c(F)c(F)c1F,–,–,inactive,inactive,25.6 µM (active),19.6 µM (active)
O=C1c2ccccc2C(=O)c2c(NCCc3ccc(O)cc3)ccc(NCCc3ccc(O)cc3)c21,–,11.9 µM (active),inactive,inactive,inactive,18.1 µM (active)
NC[C@@H]1O[C@H](C23CC4CC(CC(C4)C2)C3)Cc2c1ccc(O)c2O,–,–,inactive,inactive,inactive,22.8 µM (active)
O=C1NCc2c1c1c3ccccc3[nH]c1c1[nH]c3ccccc3c21,–,–,inactive,inactive,inactive,2.76 µM (active)
CC(C)Cn1c(=O)n(C)c(=O)c2[nH]cnc21,–,inactive,inactive,inactive,inactive,inactive
Cc1cc2c(cc1Cl)N(C(=O)Nc1ccc(Oc3cccnc3C)nc1)CC2,–,–,inactive,inactive,12.8 µM (active),5.11 µM (active)
CCCCCCCCCCCCCCCCCCN(CCCCCCCCCCCCCCCCCC)CCCN(CCO)CCO,–,inactive,inactive,inactive,inactive,inactive
CCC(=O)N1CCN(C(=O)c2ccccc2)CC1,–,inactive,inactive,inactive,inactive,inactive
COc1ccc(/C=C2\COc3ccc(C)cc3C2=O)cc1O,–,inactive,1.19 µM (active),–,inactive,inactive
CC[C@@H]1Cc2cc(O)ccc2C2=C1c1ccc(O)cc1C[C@H]2CC,–,–,inactive,inactive,15 µM (active),14.4 µM (active)
CC(C)c1ccc2c(c1)c(SC(C)(C)C)c(CC(C)(C)C(=O)O)n2Cc1ccc(Cl)cc1,–,–,inactive,inactive,20.3 µM (active),12.8 µM (active)
CCNc1nc2c(ncn2[C@H]2C[C@H](O)[C@@H](CO)O2)c(=O)[nH]1,–,inactive,inactive,inactive,inactive,inactive
O=C(c1ccc(Cl)cc1)N1CCN(c2ccc([N+](=O)[O-])c3ncccc23)CC1,–,–,inactive,–,–,7.5 µM (active)
CC(C)(C)NCC(O)COc1cccc2[nH]c(=O)[nH]c12 (stereo not given),–,inactive,inactive,inactive,inactive,inactive
OCC1O[C@H]([S-])C(O)[C@@H](O)[C@@H]1O.[Au+] (stereo not given in full),–,9.08 µM (active),inactive,inactive,5.11 µM (active),22 µM (active)
Cn1c(=O)c(-c2c(Cl)cccc2Cl)cc2cnc(Nc3ccc(N4CCOCC4)cc3)nc21,–,–,inactive,0.0531 µM (active),inactive,4.38 µM (active)
Nc1nc2ccc(Cl)cc2n2c(-c3ccccc3)nnc12,–,inactive,inactive,inactive,inactive,inactive
O=Nc1c(-c2c(O)[nH]c3ccccc23)[nH]c2ccccc12,–,13.9 µM (active),2.87 µM (active),–,inactive,inactive
Cc1cccc(-c2[nH]c(C(C)(C)C)nc2-c2ccc3nccnc3c2)n1,–,8.1 µM (active),inactive,inactive,6.94 µM (active),10.2 µM (active)
CNCCC(Oc1ccccc1C)c1ccccc1 (stereo not given),–,inactive,inactive,inactive,inactive,inactive
